System: TXK
Conditions: concentration: 1 μM,replicates: in singlicate; n = 1
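Further: KINOMEscan kinase panel screen.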

SMILES	%Inh [%]
N#Cc1cccc(C(=O)NC2CCN(c3ccnc(Nc4ccc(F)cc4)n3)C2)c1 (stereo not drawn) [GSK1379708]	0
COc1cccc(CNC(=O)NC2CCN(c3ccnc(Nc4cc(OC)c(OC)c(OC)c4)n3)C2)c1 (stereo not drawn) [GSK1379765]	0
Cc1ccc2c(-c3ccnc(Nc4ccc(C(F)(F)F)cc4)n3)cnn2n1 [GW819776]	0
O=C(Nc1ccc(Oc2ccc3nc(NC(=O)C4CC4)cn3n2)c(F)c1)c1cccn(-c2ccccc2)c1=O	69
CS(=O)(=O)Nc1ccc(-c2ccnc3[nH]ccc23)cc1 [GSK993273]	0
CNC(=O)c1ccccc1Nc1nc(Nc2cccc(CS(C)(=O)=O)c2)ncc1C.O=CO [GSK1520489]	99.7
O=C(Nc1cccc(C(F)(F)F)c1)c1cccc(Oc2ccc3nccn3n2)c1	7
COC(=O)Nc1nc2cc(Oc3ccc(NC(=O)Nc4cc(C(F)(F)F)ccc4Cl)cc3)ccc2[nH]1.Cl [GW697465]	0
CC(C)c1nc(-c2cccc(NS(=O)(=O)c3ccccc3)c2)c(-c2ccnc(Nc3ccc4c(c3)CN(C)CC4)n2)s1 [GSK1649598]	71
CC(=O)Nc1nc2cnc(Nc3cc(NC(=O)c4cccc(CC(C)(C)C#N)c4)ccc3C)nc2s1	1
CCn1c(-c2nonc2N)nc2cncc(CNC3CCNCC3)c21.Cl [SB-747651]	16
CC(C)S(=O)(=O)N1CCN(Cc2ccc3c(c2)nc(NC(=O)c2ccsc2)n3C[C@H](O)c2ccccc2)CC1 [GW635815]	0
